An excerpt weighted towards active compounds, which were near 2.1% of everything screened.
TDP-43 yeast inh: TDP-43 toxicity inhibition in yeast. TDP-43 expressing yeast growth rescue, BacTiter-Glo, 24 h. Potency, µM (top dose mostly 46.1 µM), for inactives: top-dose growth rescue (activation), usual class: activators. 410,000 compounds, 1.8% hits. AID 652104; note: % of control where 0% means no effect; nearly all actives have a fitted effect of over 50% in size
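Luminescence from BacTiter-Glo reports growth of TDP-43-expressing yeast after 24 hr at 30 deg C with compound. Cells were raffinose-pregrown to mid-log, then seeded in galactose medium at OD600=0.02.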
FUS yeast rescue: rescues growth of FUS-expressing yeast | S. cerevisiae FUS-expressing, growth rescue, OD600, 24 h | Potency, µM (doses to about 76.6 µM), most hits filed as activators | 390,000 compounds, 0.24% hits;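 note: plate controls were DMSO vehicle for no effect and reference control for full effect; nearly all actives have a fitted effect of over 55% in size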
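FUS-expressing yeast, raffinose-pregrown, induced in 2% galactose minimal medium at OD 0.005; compounds in a dilution series, 24hr at 30C. Growth restoration read as absorbance at 600 nm. CP55940 positive control, DMSO negative.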
aSyn yeast inh: rescues yeast growth from alpha-synuclein toxicity; 370,000 compounds, 0.14% hits; AID 652106; Potency, µM (doses to about 46.1 µM), without a hit: at the highest dose growth rescue (activation), actives largely listed as activators; Yeast expressing alpha-synuclein, growth rescue, BacTiter-Glo, 24 h; note: % of control where 0% means no effect; nearly all actives have a fitted effect of over 65% in size
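Readout is rescue of growth in alpha-synuclein-expressing yeast, so inhibitors of toxicity appear as activators. Growth after 24 hr at 30 deg C in galactose medium is quantified by luminescence.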
Abeta rescue: compounds reversing amyloid beta toxicity in yeast; yeast expressing A-beta42, growth rescue, OD600, 48 h; response scale: 0% DMSO, 100% iron-clioquinol control; Potency, µM (doses to about 46.1 µM), most hits filed as activators; 410,000 compounds, 0.063% hits; note: nearly all actives have a fitted effect of over 55% in size
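Growth rescue measured by 600 nm absorbance after 48 h yeast culture at 30 C with compound. Values normalized between DMSO and an equimolar ferric chloride plus clioquinol control.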
The depositor's hits bear a star; i = inactive; ? = inconclusive; . = no result shown; [ ] = remark or other dose. Calls come from the whole dose curve; as a rule, active = well fitted curve in the direction sought with a large enough effect; inconclusive = small, poorly fitted or top-dose-only effect, or another doubt; inactive = no such curve, though single readings can be large; an effect the other way counts as inactive or inconclusive. Potency is the fitted concentration of half-maximal effect.

SMILES | TDP-43 yeast inh | FUS yeast rescue | aSyn yeast inh | Abeta rescue
Cc1cccc(-c2cc3nc(C)cc(C)n3n2)c1 | -13.1% | i | -2.3% | i
O=C1C=C(c2cccc(Cl)c2)C[C@@H](c2ccc3c(c2)OCO3)C1 | ? | i | 13.0% | i
O=C1Cc2cc([N+](=O)[O-])ccc2N1c1c(Cl)cccc1Cl | 20µM* | i | 3.1% | i
O=C(N/N=C/c1ccncc1)NC12CC3CC(CC(C3)C1)C2 | 15.0% | i | -7.7% | i
C/C(N)=C(/C#N)C(=O)COC(=O)c1cc2c(s1)CCC(C)C2 (stereo unspecified) | ? | i | -1.0% | i
O=C(c1ccc(S(=O)(=O)Cc2ccccc2F)c([N+](=O)[O-])c1)N1CCCCCC1 | 5.6% | i | 17.0% | i
COc1ccc(S(=O)(=O)Nc2ccccc2C(=O)N2CCOCC2)cc1C | -29.7% | i | -4.0% | i
CCN(CC)c1ccc(NC(=O)CSc2nc3ccccc3c(=O)n2-c2cc(S(=O)(=O)N(C)C)ccc2C)cc1 | -11.3% | 35.5µM* | -2.2% | i
Cc1c2cnn(CC(=O)N3CCN(c4ccc(F)cc4)CC3)c(=O)c2c(C)n1Cc1ccc(F)cc1 | -16.9% | i | . | i
N/C(Cc1cccc2ccccc12)=N\OC(=O)c1ccccc1F | 22.4µM* | . | -25.6% | i
COc1ccc(/C=C/C(=O)c2ccc(C)c([N+](=O)[O-])c2)cc1O | 22.4µM* | . | -55.1% | i
COc1ccc(CNC(=O)C[C@H]2C[C@H](C(=O)N(C(C)C)C(C)C)[C@@]3(C)c4[nH]c5ccc(Cl)cc5c4CCN3C2=O)cc1OC | 12.6µM* | ? | 12.7% | i
O=C1C=C(c2cccc(Cl)c2)C[C@@H](c2ccc(Cl)cc2)C1 | 0.0% | ? | 3.0% | i
CC(=O)Nc1cccc(-c2csc(Nc3ccc(C)cn3)n2)c1 | ? | i | 0.9% | i
Cc1ccc(S(=O)(=O)NC(=S)NC2CCCCC2)cc1 | 15.8µM* | i | 10.5% | i
Cc1ccc(-c2nc3cc(C(C)C)ccc3o2)cc1NC(=O)c1cccs1 | 6.3% | i | -22.8% | i
O=C1CSC(c2ccccc2F)N1c1cc(Cl)ccc1O (stereo unspecified) | 20.4% | i | 14.5% | i
Cn1cc(C(=O)c2cccc(Cl)c2Cl)cc1C(=O)O | 0.3% | i | -1.6% | i
COc1ccc([C@H]2CC(=O)C=C(c3cccc(C(C)C)c3)C2)cc1OC | 20µM* | i | -5.0% | i
Cc1nnc2sc(-c3csc4c3CCCC4)nn12 | 12.6µM* | ? | -3.2% | i
Cc1ccc(CCNC(=O)CSCc2nc(-c3ccc(C)cc3)oc2C)cc1 | 25.1µM* | i | . | i
COc1ccc(F)cc1C1=CC(=O)C[C@H](c2ccc3c(c2)OCO3)C1 | 22.4µM* | i | 1.4% | i
C=CCc1c(C)nc2nc(SCC(=O)Nc3ccc(C)c(C)c3)nn2c1C | 28.9% | i | . | i
COc1cc2c(cc1OC)/C(=C/C(=O)c1ccccc1F)NCC2 | 10.4% | i | 8.9% | i
c1ccc(CNc2ncnc3sc4c(c23)CCCC4)nc1 | 12.6µM* | i | 2.3% | i
SMILES | TDP-43 yeast inh | FUS yeast rescue | aSyn yeast inh | Abeta rescue
COc1ccc([C@H]2CC(=O)C=C(c3cccc(Br)c3)C2)cc1OC | 35.5µM* | ? | 15.3% | i
Oc1sc(C=Nc2ccc(F)cc2)c2ccccc12 | 0.631µM* | i | 0.0% | i
CSc1nn(Cc2ccc(Br)cc2)c(N(C(C)=O)C(C)=O)c1S(=O)(=O)c1ccccc1 | 35.5µM* | i | . | i
COCCN1CCN(C(=O)c2ccc3oc(CCCc4ccccc4)nc3c2)CC1 | 6.9% | i | 2.3% | i
Cc1ccc(C)c(Sc2ccc(NC(=O)CCl)cc2)c1 | 8.91µM* | i | 17.1% | i
O=C(c1ccco1)N(Cc1cccnc1)c1nc2c(F)cccc2s1 | 16.5% | i | . | i
CCOC(=O)CSc1nc2cc(C(=O)OC)ccc2c(=O)n1CCN1CCOCC1 | -13.8% | i | -0.4% | i
CN(C(=O)c1cccc(NC(=O)Cc2ccc([N+](=O)[O-])cc2)c1)C1CCCCC1 | 11.9% | ? | 2.3% | i
Nc1ncnc2c(C3OC(CO)C(O)C3O)c[nH]c12 (stereo unspecified) | 3.16µM* | . | 11.2µM* | i
NC(=O)C1CCN(C2CC(=O)N(c3cccc(F)c3)C2=O)CC1 (stereo unspecified) | ? | i | -72.3% | i
CCCC(=O)NC(c1cccc([N+](=O)[O-])c1)c1ccc2cccnc2c1O (stereo unspecified) | 1.7% | i | -1.9% | i
COc1ccc(NC(=O)CCCC(=O)OCC(F)(F)C(F)F)cc1 | -14.0% | i | 7.6% | i
CC[C@@H]1Cc2[nH][nH]c(=O)c2[C@@H](c2ccc(Cl)cc2)O1 | 15.8µM* | i | 2.4% | i
COc1cc(OC)nc(Nc2nc(C(N)CCc3ccccc3)cs2)n1 (stereo unspecified) | 9.3% | i | -19.4% | i
CC1CCCCN1C(=O)C1CCCN(S(=O)(=O)c2cccc3nsnc23)C1 (stereo unspecified) | 8.1% | i | -0.9% | i
CCOc1ccc(NC(=O)Cc2ccc(NC3=NC4CS(=O)(=O)CC4S3)cc2)cc1 (stereo unspecified) | 2.2% | i | -7.4% | i
C=CCc1c(C)nc(-c2ccccc2)nc1N/N=C(\C)c1ccccc1 | 26.4% | i | 1.1% | i
COc1ccc(C2Nc3ccccc3C(=O)N2Cc2ccccc2)cc1COc1ccc(NC(C)=O)cc1 (stereo unspecified) | . | 15.8µM* | . | .
CCOC(=O)C(=O)Nc1nc(-c2ccccc2)c(-c2ccccc2)o1 | 10.4% | . | ? | ?
O=C1Nc2ccccc2CCc2ccccc21 | 13.2% | i | -4.8%[1.84 µM] | i
O=c1oc(CCO)cc2ccc(C#Cc3ccsc3)cc12 | 17.8µM* | i | -2.4% | i
COc1ccccc1-n1c(SCC(=O)Nc2cccc(S(N)(=O)=O)c2)nc2ccccc2c1=O | 13.6% | i | 6.2% | i
CCCn1c(NC(=O)c2cccc(S(=O)(=O)N3CCCC3)c2)nc2ccccc21 | 22.4µM* | ? | 0.8% | i
CCOC(=O)N1CCN(c2nc(-c3ccc(F)cc3)cs2)CC1 | 20µM* | i | -17.4% | i
Cc1cccc(Oc2ccc(S(=O)(=O)N3CCCCC3)cc2NC(=O)C2=COCCO2)c1 | -20.0% | 28.2µM* | -5.9% | i
Cc1ccc(C)c2sc(N3CCN(C(=O)c4ccco4)CC3)nc12 | 11.2µM* | i | . | i

High-throughput results (PubChem BioAssay)
